As usually defined, the Kd is the concentration at which binding is half-saturated.

Molecules are shown by their SMILES.

Data on twelve molecules can be found in article PMC5540273 (PLoS ONE, 2017).

One assay deals with T1, PIP5K2C.
T1 construct: gene PIP4K2C

The subject of the next assay is T2, PIK4CB.
T2 construct: gene PI4KB
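Also: kd values determined as follow-up on hits from a single-replicate KINOMEscan panel screen.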

For `COc1cc(Nc2nccc(N3CCC(NC(=O)C4COc5ccccc5O4)C3)n2)cc(OC)c1OC` (centres unmarked) [GSK1379761], the Kd with PIP5K2C came out at 670 nM.

In the assay on PIP5K2C, `CCS(=O)c1ccc(-c2coc3ccc(-c4nnc(C)o4)cc23)cc1` (centres unmarked) had an equilibrium dissociation constant (Kd) of 85 nM.

`FC(F)(F)c1ccc(-c2ncn(CCCN3CCOCC3)c2-c2ccncc2)cc1` [SB-217780] yielded a Kd in the assay on PRKCD greater than 10000 nM.

`Nc1nc(-c2ccccc2F)c(-c2ccnc3ccccc23)s1` [GW560459]: the equilibrium dissociation constant (Kd) in the assay on RIPK2 is greater than 10000 nM.

Take `COc1ccc(-c2cc3c(C)nc(N)nc3n([C@H]3CC[C@H](O)CC3)c2=O)cn1`: the Kd with PIK3CG is 0.32 nM; in the assay on PIK4CB, 25 nM.

As to `C[C@@H]1CC[C@H](C(=O)NC2CCCCC2)CN1c1cc(-c2ccc3c(N)n[nH]c3c2)nc(N)n1` [GSK2291363], the Kd in the assay on PIP5K1A is 440 nM; in the assay on PRKX it was 460 nM; in the assay on RIOK1, 210 nM; with RIOK3, 150 nM.

Turning to `COc1cc2ncn(-c3cc(OCc4ccncc4)c(C(N)=O)s3)c2cc1OC` [GSK336313], the figures for the Kd in the assay on PLK1 and in the assay on PLK2 were 110 nM and 41 nM, respectively.

`Nc1ncnc2c1ncn2-c1cccc(F)c1` [SKF-97560]: the Kd in the assay with RIPK2 was greater than 10000 nM.

Consider `Cc1cccc(-c2nc(Nc3ccc4c(cnn4C)c3)c3ccccc3n2)n1` [GW876731], for which the Kd with PIKFYVE was 380 nM; in the assay with PRKD1 it was 7.2 nM; in the assay with PRKD2, 12 nM; in the assay with PRKD3, 13 nM.

On to `CCC(=O)c1c(-c2ccccc2)c2cc(Cl)ccc2c(=O)n1Cc1cc(S(C)(=O)=O)n(CC(N)=O)n1`, for which, in the assay on PRKCH, the Kd is greater than 10000 nM.

As for `COc1cc2ncn(-c3cc(OCc4ccc(S(C)(=O)=O)cc4)c(C(N)=O)s3)c2cc1OC` [GW869979], the Kd in the assay with PLK1 was found to be 14 nM; with PLK2, 5.9 nM; with PLK3, 100 nM.

Regarding `COc1cc2ncn(-c3cc(OCCCc4ccccc4)c(C(N)=O)s3)c2cc1OC` [GSK205189], the Kd with PLK2 came to 34 nM; in the assay on PLK3, 120 nM.
